Out of some 99,000 compounds screened, about 390 (0.39%) were called active. Only a selection was taken, and actives are over-represented in it overall. Unmarked numbers belong to inactive results. Cut-off read from the data, not from the text of the source: active = TR-FRET ratio above about 2000; inactive = the rest.
assay: TR-FRET detection interference compounds, artefact control for PPARgamma SRC-3 recruitment agonists, biochemical, TR-FRET ratio (AID 1048); conditions: TR-FRET artefact counter-screen, PPARgamma/SRC-3 format; at 8 µM; active compounds read high

Point of comparison: `NC(=O)C[C@@H]1NC(=O)CNC(=O)c2cc([N+](=O)[O-])cc(I)c2NCCC(C(N)=O)NC1=O` (stereo not given in full), TR-FRET ratio 1320. Against it:
- CC(C)(C)C1CCC(C(=O)Nc2cccnc2)CC1 (stereo not given) — higher, 1510
- CN1/C(=C\C(=O)c2cccnc2Cl)C(C)(C)c2ccccc21 — higher, 1630
- Cc1ccc(Cl)cc1N1CCN(C(=O)c2cccc3c(=O)c(C)c(-c4ccccc4)oc23)CC1 — higher, 1350
- O=C(CC1SC(=Nc2ccccc2F)N(CCN2CCOCC2)C1=O)Nc1ccc(F)cc1F (stereo not given) — higher, 1720
- O=C(NNC(=O)c1cc2c(s1)CCCC2)c1ccccc1 — higher, 1550
- CC(C)c1nc(CNC(=O)CC2C(=O)NCCN2Cc2ccoc2)cs1 (stereo not given) — higher, 1610
- CCc1cccc(CC)c1NC(=O)COc1ccccc1C(=O)c1cc(C#N)c(=O)n(C2CCCCC2)c1 — higher, 1810
- CCN(CC(=O)NCCc1ccccc1)S(=O)(=O)c1ccc(C)cc1 — higher, 1520
- O=C(O)CCN(Cc1ccccc1)S(=O)(=O)c1c(Cl)cccc1Cl — higher, 1570
- O=C(CCc1ccccc1)Nc1nn[nH]n1 — higher, 1720
- C/C(CC(=O)N1CCN(C=O)CC1)=N\NC(=O)c1ccc(Br)cc1 — higher, 1640
- O=C(Nc1cccc(Cl)c1)c1cc([N+](=O)[O-])ccc1N1CCN(CCO)CC1 — higher, 1540
- O=C(C1CCN(C2CCN(Cc3cccc4c3OCO4)CC2)CC1)N1CCOCC1 — higher, 1420
- Cc1cc(OCC(=O)NC2CCN(C)CC2)ccc1[N+](=O)[O-] — higher, 1610
- O=C(Nc1ccccc1C(=O)N1CCOCC1)c1ccc(Cl)cc1 — higher, 1680
- COc1ccc(C(=O)Nc2ccc(NC(=O)C(C)C)nc2)cc1 — higher, 1500
- C=CCn1nc(-c2ccccc2)c2c(C)onc2c1=O — higher, 1650
- O=C(N1CCCCC1)N1CCN(C(=O)N2CCCCC2)CC1 — higher, 1530
- CC(=O)Nc1ccccc1OC(C)C(=O)N1CCC(C)CC1 (stereo not given) — higher, 1390
- O=C(NCc1ccncc1)NC12CC3CC(CC(C3)C1)C2 — higher, 1490
- Cc1ccc(C(=O)OC(C)CN2CCOCC2)cc1 (stereo not given) — higher, 1500
- CCOC(=O)C1CCCN(C(=O)/C=C/c2ccc(OC)cc2)C1 (stereo not given) — higher, 1570
- COc1ccc(CN2CCCC(CNC(=O)c3ccc(F)cc3)C2)cc1OC (stereo not given) — higher, 1700
- Cc1ccnc(NC(=O)CCC(=O)N(CC(=O)NCCc2ccccc2)Cc2cccs2)c1 — higher, 1720
- COc1cccc(CC2(CO)CCCN(Cc3nc(-c4cccs4)oc3C)C2)c1 (stereo not given) — higher, 1600
- CCOC(=O)N1CCN(C(=O)Cn2cnc3ccccc3c2=O)CC1 — higher, 1650
- Cc1ccc2nsnc2c1NC(=O)c1ccccc1[N+](=O)[O-] — higher, 1630
- COc1cc(/C=C/C(=O)O)cc(S(=O)(=O)Nc2ccccc2SC)c1OC — higher, 1430
- CCSc1nc(C)c(CCOc2cccc(C)c2)c(=O)[nH]1 — higher, 1860
- Cc1ccc(C(=O)NCC(=O)O)s1 — higher, 1560
- COc1cc(COCC(O)CN2CCN(Cc3ccc4c(c3)OCO4)CC2)cc(OC)c1OC (stereo not given) — higher, 1800
- CCN(CC)CC(=O)Nc1sc2c(c1C(=O)c1ccccc1C)CCC2 — higher, 1510
- Cc1cc(C(=O)NNC(=O)c2cccc(S(=O)(=O)N3CCOCC3)c2)c2ccccc2n1 — higher, 1670
- O=C(Cc1ccccc1)NNC(=O)C1CCN(c2ncccn2)CC1 — higher, 1500
